Calls of active or inactive are those of the source. No rule for the calls is given here.
Each compound was assayed against Pantothenate synthetase (Mycobacterium tuberculosis (strain ATCC 25618 / H37Rv)) (UniProt P9WIL5) (assay: Recombinant Mtb pantothenate synthetase (PanC) inhibitors, coupled enzyme, confirmatory (AID 375;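 also: 0% = full reaction with vehicle and 100% = no enzyme background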)). Conditions: coupled enzyme assay; at 10 µM, active compounds read high.
Chain of Pantothenate synthetase (Mycobacterium tuberculosis (strain ATCC 25618 / H37Rv)) (P9WIL5 whole entry, looked up): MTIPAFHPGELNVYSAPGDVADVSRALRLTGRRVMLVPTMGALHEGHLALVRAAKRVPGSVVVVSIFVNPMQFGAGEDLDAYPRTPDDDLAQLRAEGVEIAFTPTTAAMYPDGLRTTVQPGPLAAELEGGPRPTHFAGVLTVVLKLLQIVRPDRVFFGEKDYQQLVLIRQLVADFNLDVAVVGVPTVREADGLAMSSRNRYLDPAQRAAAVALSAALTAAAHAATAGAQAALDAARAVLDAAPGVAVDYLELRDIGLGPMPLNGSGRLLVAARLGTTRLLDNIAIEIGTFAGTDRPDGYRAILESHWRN

Row | SMILES | inhibition
1 | OCCNCCCCOc1ccccc1F | 0% (inactive)
2 | O=C(CCCOc1ccccc1)N1CCN(c2ccccn2)CC1 | 3% (inactive)
3 | O=C(Nc1ccc(NC(=O)C2CC2)cn1)c1ccccc1Cl | 0% (inactive)
4 | CCNc1ccc(S(=O)(=O)C(F)(F)F)cc1NC(=O)C12CCC(CC1)C2 | 0% (inactive)
5 | CCn1c(=O)cc(SCC(=O)NCCN2CCN(Cc3ccccc3)CC2)c2ccccc21 | 0% (inactive)
6 | COc1ccc2c(c1OC)C(=O)OC2Nn1cncn1 (stereo not given) | 2% (inactive)
7 | COc1ccc(C(=O)Nc2ccc(C)cn2)c(OC)c1 | 0% (inactive)
8 | CC1CN=C(N(C(=O)Nc2ccccc2)c2ccc(S(=O)(=O)N3CCOCC3)cc2)S1 (stereo not given) | 0% (inactive)
9 | O=C(NCc1cccnc1)C1c2ccccc2C(=O)N1Cc1ccco1 (stereo not given) | 1% (inactive)
10 | CCOc1ccccc1N1CCN(c2nc3ccccc3nc2C(C#N)C(=O)OC)CC1 (stereo not given) | 5% (inactive)
11 | Cn1c(=O)c2c(nc(CN3CCCCC3)n2CCc2ccccc2)n(C)c1=O | 1% (inactive)
12 | Cc1ccc(S(=O)(=O)NCCc2ccncc2)cc1 | 2% (inactive)
13 | Cc1ccc(-n2ncc3c(N4CCN(c5ccccc5)CC4)ncnc32)c(C)c1 | 0% (inactive)
14 | CC(=O)Nc1ccc(Cl)c(C(N)=O)c1 | 2% (inactive)
15 | COC(=O)c1cc(-c2c(C)nn(-c3ccccc3)c2C)n[nH]1 | 0% (inactive)
16 | Cc1ccc(-c2nnn(CC(=O)N(Cc3ccco3)C(C(=O)NC(C)(C)C)c3cccs3)n2)o1 (stereo not given) | 0% (inactive)
17 | COc1ccc(NC(=O)Nc2cc(C)ccc2OC)cc1 | 0% (inactive)
18 | c1ccc(-c2nc3nonc3c3nc4ccccc4n23)cc1 | 2% (inactive)
19 | CC1CN(CC(O)COc2ccc(C(C)C)cc2)CC(C)O1 (stereo not given) | 0% (inactive)
20 | O=C(C1CCN(S(=O)(=O)c2cccc3cccnc23)CC1)N1CCN(C2CCCCC2)CC1 | 0% (inactive)

Row | SMILES | inhibition
21 | O=C1c2ccccc2S(=O)(=O)N1Cc1nnc(-c2ccccc2Br)o1 | 0% (inactive)
22 | COCCn1c(=O)[nH]c2cc(C(=O)NCCCN3CCN(c4ccc(F)cc4)CC3)ccc2c1=O | 0% (inactive)
23 | CN1CCC(=C2c3ccccc3CC(=O)c3sccc32)CC1 | 2% (inactive)
24 | O=C(CSc1nnc(-c2ccccc2)c(-c2ccccc2)n1)N1CCOCC1 | 0% (inactive)
25 | CCC1CCCCN1S(=O)(=O)c1ccc(C(=O)Nc2nnc(-c3ccccc3Cl)o2)cc1 (stereo not given) | 4% (inactive)
26 | CCOc1ccccc1C1N(c2ccc(F)cc2)C(=O)C2CCCN21 (stereo not given) | 2% (inactive)
27 | O=C(COC(=O)c1ccccc1Oc1ccccc1)NC1CCS(=O)(=O)C1 (stereo not given) | 0% (inactive)
28 | Cc1ccc(Cl)cc1N1CCN(C(=O)C2CCCN(S(=O)(=O)c3cnc[nH]3)C2)CC1 (stereo not given) | 0% (inactive)
29 | CCCNC(=O)Nc1ccccc1C(=O)Nc1ccc(OC)cc1 | 2% (inactive)
30 | Cc1ccc(CCNC(=O)C2CCN(S(=O)(=O)c3ccc4c(c3)CCC(=O)N4)CC2)cc1 | 0% (inactive)
31 | CCOC(=O)c1[nH]c2ccccc2c1NC(=O)CCN1CCN(C(=O)OCC)CC1 | 0% (inactive)
32 | O=C(Nc1ncc2c(n1)CC(c1ccccc1)CC2=O)c1ccco1 (stereo not given) | 3% (inactive)
33 | CCOc1ccc(OCC)c2sc(C)nc12 | 2% (inactive)
34 | O=C(CCC(=O)N1CCN(S(=O)(=O)c2ccccc2)CC1)c1cccs1 | 9% (inactive)
35 | O=C(Nc1ccc(S(=O)(=O)NCCc2ccccc2)cc1)c1ccc(Br)o1 | 3% (inactive)
36 | O=C1CC(N2CCN(c3cccc(C(F)(F)F)c3)CC2)C(=O)N1c1ccccc1 (stereo not given) | 0% (inactive)
37 | COc1ccc(OCC(=O)N2CCN(C(=O)Cc3ccccc3)CC2)cc1 | 0% (inactive)
38 | CCOC(=O)C(NC(=O)C1CCCN1C(=O)OCc1ccccc1)C(=O)OCC (stereo not given) | 4% (inactive)
39 | Cc1ccc(C(C)C)c(OCc2nnc(SCC(=O)Nc3ncc(C)s3)n2C)c1 | 2% (inactive)
40 | C#CCSc1nnc(-c2ccccc2)c(=O)[nH]1 | 0% (inactive)

Source: PubChem BioAssay
